Experimental data from the supplement of paper PMC6555819.

Tested on: PPARg:RXRa IVT, anti-PPARg (NR concentration 270 nM, RXRa partner concentration 90 nM)
Assay: PBM binding z-score (relative to random genomic background probes); higher = stronger binding; sequences stand for … in GC…GCGATTGACAGCGTAGAATGAAGG
Summary of the method: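 Scanned fluorescence from custom Agilent 4×180K protein-binding microarrays was regression-normalized. Binding z-scores use random background probes as reference. Ligand-free nuclear receptor dimers were incubated on the arrays for 1 h and detected with antibodies against each partner (one per run).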

Row | Sequence | PBM binding z-score
1 | TCATATAGGTAACCAGGTGAAAGTCCGTAAGTTA | 5.99
2 | TGAATGAGGCTATAAGATCAGGGAACGTTGCAAA | -0.142
3 | CCGACTGGGCCAAGGTTACCATAACGCACAGCCA | 1.71
4 | AGAATGAGGTTATTAAGGTCAGGGAATTGCGGTC | 4.42
5 | CCTTACGAGTCACGAGGTTATAGCACGACGAGCG | 0.318
6 | GCTATTAGTTGAAAGGGCCACCGAATGATTCTCG | -0.116
7 | GCTATTAGTTGAAAGGGCAACCGCATGATTCTCG | 1.26
8 | CCTGCTTGGTCATGGTCAGCTAATCTACAGTATG | 0.0763
9 | CAAACTAGGTCACAGAGTTCAAAGTCCGTGCGTA | 9.07
10 | CGTCAAAGTTCACGGTAACGTAACAGAAAGCAGC | 2.31
11 | ATCTCTAGGTAAAGATAATTCAGTGAATGCAAAT | 1.93
12 | GGAACAAGGGCATTCGAGTTGATAGCATGGCGAT | 1.65
13 | CCTACTGGGGCATAAGGTTACCATAAGCCAGCCC | 5.02
14 | GATACAGGGTCAAGGCCAGAGCACGCGTATTGAT | 4.08
15 | CCTAGTTGGTCAAGGTCACTCACGCTATAGGTAC | 3.16
16 | TAGCCTGGGTCATTGGGCCAGTATAGTACGCATC | 3.57
17 | ATCTCTAGTTAAAAGTTCAGTGAATCCCGAGGAT | 0.398
18 | TCTGCTAGGTCAGTGGGTCAGCTAACGAGCTGCC | 5.76
19 | CCTTACGGGTCACGAGGTTTTAGCACGACGAGCG | 5.48
20 | GCTTACGGGTCAAAGGCTATAGCATGAATAGAAT | 4.33
21 | AGAATGAGGTTATTAAGTTCAGGGAATTGCGGTC | 2.49
22 | ACAGACAGGTGATGAAGGTAACTCCGGCTATCAT | 0.462
